Measurements reported in PubChem BioAssay (NCATS).
Inconclusive results are not listed. Values without a mark were called inactive. Calls follow the shape of the dose curve; as a rule, active = well fitted curve in the direction sought with a large enough effect; inconclusive = small, poorly fitted or top-dose-only effect, or effect the other way, or another doubt; inactive = no such curve, though single readings can be large or run the other way.

These compounds were tested against Transient receptor potential cation channel subfamily V member 1 (Homo sapiens) (UniProt Q8NER1) (assay: HTS Assay for Compounds that Act as Enhancers of the Vanilloid Receptor 1 (AID 488979; also: 0% is about no effect)). Conditions: TRPV1-expressing cells, enhancer of channel activity; series mostly up to 41.7 µM; activity change, positive = enhancement: at the top concentration.
Chain of Transient receptor potential cation channel subfamily V member 1 (Homo sapiens) (Q8NER1 whole entry, looked up): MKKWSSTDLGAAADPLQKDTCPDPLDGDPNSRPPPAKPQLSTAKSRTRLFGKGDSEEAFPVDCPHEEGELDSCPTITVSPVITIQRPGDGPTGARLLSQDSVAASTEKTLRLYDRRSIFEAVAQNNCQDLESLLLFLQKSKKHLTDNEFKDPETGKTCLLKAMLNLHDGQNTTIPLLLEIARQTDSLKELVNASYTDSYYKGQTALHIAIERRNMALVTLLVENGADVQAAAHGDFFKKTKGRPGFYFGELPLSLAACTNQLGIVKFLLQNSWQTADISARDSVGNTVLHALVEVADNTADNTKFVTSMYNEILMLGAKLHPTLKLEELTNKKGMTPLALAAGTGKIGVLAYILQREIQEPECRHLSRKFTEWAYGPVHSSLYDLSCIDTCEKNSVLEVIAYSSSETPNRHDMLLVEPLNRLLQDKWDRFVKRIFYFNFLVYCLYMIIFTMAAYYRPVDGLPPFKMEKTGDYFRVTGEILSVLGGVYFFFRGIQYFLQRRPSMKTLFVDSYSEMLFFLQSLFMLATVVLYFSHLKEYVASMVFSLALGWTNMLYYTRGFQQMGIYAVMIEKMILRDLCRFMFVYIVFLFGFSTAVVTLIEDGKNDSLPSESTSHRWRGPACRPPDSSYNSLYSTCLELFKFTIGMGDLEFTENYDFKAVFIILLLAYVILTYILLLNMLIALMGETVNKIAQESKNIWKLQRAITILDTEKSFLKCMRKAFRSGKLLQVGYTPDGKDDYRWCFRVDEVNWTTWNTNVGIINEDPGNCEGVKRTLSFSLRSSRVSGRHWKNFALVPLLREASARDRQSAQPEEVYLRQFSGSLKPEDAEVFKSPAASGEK
From the text: The transient receptor potential ion channel, family V, number 1, (TRPV1) is one of the most important molecular transducers of painful stimuli and a potential target for analgesic drug development. Although recent clinical trials with orthosteric antagonists have not produced a successful drug because of a hyperthermia side effect and their tendency to block thermal noxious pain, this ion channel is undeniably well placed in the pain pathway, and the idea of blocking pain signals before they enter the CNS is an excellent concept and of proven efficacy when TRPV1 agonists are used. We propose a new approach involving allosteric modulation to impose an activity-dependent constraint within the context of inflammation and tissue damage that would alter the responsiveness of the channel in a way that an orthosteric vanilloid antagonist cannot achieve. We believe that the allosteric modulator approach has not been explored for this target.
The main goal of this proposal is to identify additional, new, potent allosteric modulators of TRPV1 that can be used to investigate TRPV1 function. Our recent report provides evidence of proof of concept, but the compounds are just at the edge of utility in terms of potency. […] The question of whether they can be used as analgesic agents is complex, but if suitable compounds are identified then testing for analgesic properties will be conducted.
Upon TRPV1 activation in TRPV1 cells, the channel opens and extracellular cations flow through the channel into the cytosol. A calcium binding dye (Fluo-8) becomes fluorescent when bound to calcium. This dye is pre-loaded into cells and is used as a marker for calcium influx.
The amount of accumulated calcium is precisely quantified using the FDSS kinetic reader and the calcium dye.
For the HTS assay, freshly prepared cells are plated at a density of 2000/well in 3 ul medium in 1536-well plates and cultured overnight at 35.5C. Cells will be loaded with 1 ul of the homogeneous calcium dye (ABD Bioquest) at room temperature for 40 to 90 minutes. Plates will be loaded into the FDSS kinetic reader and a 1 sec / cycle for 10 second baseline signal will be measured. Compound library will then be added with a pintool at 23 nl and measured kinetically for 3 minutes. This portion of the read is considered the agonist portion of the screen. Following the 3 minutes of incubation, an on board pipettor will deliver 1 ul of capsaicin for a final concentration equal to the EC20. Signal will be measured kinetically for an additional 2 minutes. This portion of the read is considered the allosteric enhancer portion of the screen.
The FDSS reader has a standard filter set capable of measuring calcium bound Fluo-8 (ex=480 and em=520 nm).

SMILES | activity change, positive = enhancement
CC(O)C(C)OC(=O)[C@@H]1C[C@@H]2c3cccc4c3c(cn4C(C)C)C[C@H]2N(C)C1 (some centres not stated) | -11.1%
C[C@@H]1O[C@@H](O[C@H]2C[C@@H](O)[C@]3(CO)[C@@H]4C(CC[C@]3(O)C2)[C@@]2(O)CC[C@H](C3=CC(=O)OC3)[C@@]2(C)C[C@H]4O)[C@H](O)[C@H](O)[C@H]1O (some centres not stated) | -3.51%
CP(=O)(O)CCCN | -3.44%
O=[N+]([O-])c1ccc(O[C@@H]2O[C@H](CO)[C@@H](O)[C@H](O)[C@H]2F)c([N+](=O)[O-])c1 | 5.21%
N[C@@H](Cn1cc(I)c(=O)[nH]c1=O)C(=O)O | 4.01%
COC(=O)c1cc2c(cn1)[nH]c1ccccc12 | 10.6%
N#CC(C#N)=Cc1ccc([N+](=O)[O-])c(O)c1 | 6.24%
COc1cc(CCN)ccc1O | -1.85%
C[N+]1(C)CCc2cc3c(cc2C1C1OC(=O)c2c1ccc1c2OCO1)OCO3 (configuration not stated) | 4.31%
CN1CCc2cc(O)cc3c2C1Cc1ccc(O)c(O)c1-3 (configuration not stated) | 1.19%
COc1ccc(-n2nc(C(F)(F)F)cc2-c2ccc(Cl)cc2)cc1 | -14.5%
CN1CCN(c2ccc3ccccc3n2)CC1 | -9.22%
CC(=O)OCC1=C(C(=O)[O-])N2C(=O)[C@@H](NC(=O)CCC[C@@H](N)C(=O)[O-])[C@H]2SC1.[Zn+2] | 7.35%
COc1ccc2[nH]cc(CCN(C)C)c2c1 | 13%
N[C@H](CCCCCP(=O)(O)O)C(=O)O | -2.26%
C=CCN1CCC2(C)c3cc(O)ccc3CC1C2C (configuration not stated) | 13.7%
COc1ccc(CCN)cc1O | 8.17%
